Out of some 5,500 compounds screened, about 2,000 (36%) were called active. Inconclusive results (about 18%) are left out. No stated cut-off is given here; in the data, active means normalized growth mostly below about 0.91 (no sharp cut-off); inconclusive means no clear call, values can overlap the other calls; inactive means mostly above about 0.92. The list shows a part of the results.
Assay: chemical genetic growth profiling, strain panel (AID 1159580);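 further: tested at 20 µM; growth read once vehicle control cultures reached saturation at 30 °C; 1 = growth at the plate median or of vehicle wells; lower values mean less growth of the strain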
Conditions: growth OD

Measured: normalized growth

C[C@]12CCC3c4ccc(O)cc4CCC3C1CC[C@@H]2OC(=O)CCC1CCCC1 (stereo not given in full)
inactive: S. cerevisiae deletion strains, locus YJR075W, strain HOC1, hits give low values 0.988 | S. cerevisiae deletion strains, locus YKL009W, strain mrt4, hits give low values 0.986 | S. cerevisiae deletion strains, locus YKL068W, hits give low values 0.991 | S. cerevisiae deletion strains, locus YKL085W, strain MDH1 (second series), hits give low values 0.998 | S. cerevisiae deletion strains, locus YKL085W, strain MDH1, hits give low values 0.998 | S. cerevisiae deletion strains, locus YKL160W, strain elf1, hits give low values 1.03 | S. cerevisiae deletion strains, locus YKL190W, strain CNB1, hits give low values 0.992 | S. cerevisiae deletion strains, locus YKR001C, strain vps1, hits give low values 0.973 | S. cerevisiae deletion strains, locus YKR026C, strain gcn3, hits give low values 1.01 | S. cerevisiae deletion strains, locus YKR091W, strain srl3, hits give low values 1.02 | S. cerevisiae deletion strains, locus YLL001W, strain dnm1, hits give low values 1.03 | S. cerevisiae deletion strains, locus YLL026W, hits give low values 1.01 | S. cerevisiae deletion strains, locus YLL041C, strain sdh2, hits give low values 1 | S. cerevisiae deletion strains, locus YLR027C, strain aat2, hits give low values 0.995 | S. cerevisiae deletion strains, locus YLR039C, strain RIC1, hits give low values 0.984 | S. cerevisiae deletion strains, locus YLR058C, strain SHM2, hits give low values 0.991 | S. cerevisiae deletion strains, locus YLR102C, strain apc9, hits give low values 1.01 | S. cerevisiae deletion strains, locus YLR113W, strain HOG1, hits give low values 1.06 | S. cerevisiae deletion strains, locus YLR221C, strain rsa3, hits give low values 1.02 | S. cerevisiae deletion strains, locus YLR258W, strain gsy2, hits give low values 1.01 | S. cerevisiae deletion strains, locus YLR262C, strain YPT6 (second series), hits give low values 1.02 | S. cerevisiae deletion strains, locus YLR262C, strain YPT6, hits give low values 0.897 | S. cerevisiae deletion strains, locus YLR268W, strain sec22, hits give low values 0.993 | S. cerevisiae deletion strains, locus YLR320W, strain mms22, hits give low values 1.03 | S. cerevisiae deletion strains, locus YLR330W, strain CHS5, hits give low values 0.984 | S. cerevisiae deletion strains, locus YLR342W, strain FKS1 (second series), hits give low values 1 | S. cerevisiae deletion strains, locus YLR342W, strain FKS1, hits give low values 1.01 | S. cerevisiae deletion strains, locus YLR357W, strain rsc2, hits give low values 1.03 | S. cerevisiae deletion strains, locus YLR370C, strain arc18, hits give low values 1.02 | S. cerevisiae deletion strains, locus YLR371W, strain rom2, hits give low values 1.03 | S. cerevisiae deletion strains, locus YLR384C, strain iki3, hits give low values 1 | S. cerevisiae deletion strains, locus YLR418C, strain cdc73, hits give low values 1.03 | S. cerevisiae deletion strains, locus YML016C, strain PPZ1, hits give low values 0.988 | S. cerevisiae deletion strains, locus YML032C, strain rad52, hits give low values 0.986 | S. cerevisiae deletion strains, locus YML120C, strain ndi1, hits give low values 1.03 | S. cerevisiae deletion strains, locus YML124C, strain tub3, hits give low values 0.991 | S. cerevisiae deletion strains, locus YMR058W, strain fet3, hits give low values 1.01 | S. cerevisiae deletion strains, locus YMR078C, strain ctf18, hits give low values 1.01 | S. cerevisiae deletion strains, locus YMR125W, strain sto1, hits give low values 1.02 | S. cerevisiae deletion strains, locus YMR129W, hits give low values 1.02 | S. cerevisiae deletion strains, locus YMR205C, strain PFK2, hits give low values 1.01 | S. cerevisiae deletion strains, locus YMR223W, strain ubp8, hits give low values 1.04 | S. cerevisiae deletion strains, locus YMR231W, strain pep5, hits give low values 1 | S. cerevisiae deletion strains, locus YMR307W, strain GAS1, hits give low values 0.998 | S. cerevisiae deletion strains, locus YNL067W, strain RPL9B, hits give low values 0.988 | S. cerevisiae deletion strains, locus YNL071W, strain lat1, hits give low values 1.01 | S. cerevisiae deletion strains, locus YNL128W, strain TEP1, hits give low values 0.976 | S. cerevisiae deletion strains, locus YNL183C, strain NPR1, hits give low values 0.982 | S. cerevisiae deletion strains, locus YNL209W, strain ssb2, hits give low values 1.01 | S. cerevisiae deletion strains, locus YNL233W, strain BNI4, hits give low values 0.993 | S. cerevisiae deletion strains, locus YNL248C, strain rpa49, hits give low values 1.02 | S. cerevisiae deletion strains, locus YNL250W, strain rad50, hits give low values 1.01 | S. cerevisiae deletion strains, locus YNL271C, strain bni1, hits give low values 0.999 | S. cerevisiae deletion strains, locus YNL298W, strain CLA4, hits give low values 0.999 | S. cerevisiae deletion strains, locus YNL307C, strain MCK1, hits give low values 0.996 | S. cerevisiae deletion strains, locus YNL322C, strain KRE1 (second series), hits give low values 1.04 | S. cerevisiae deletion strains, locus YNL322C, strain KRE1, hits give low values 0.998 | S. cerevisiae deletion strains, locus YNR049C, strain mso1, hits give low values 1.03 | S. cerevisiae deletion strains, locus YNR052C, strain pop2, hits give low values 1.01 | S. cerevisiae deletion strains, locus YOL006C, strain TOP1, hits give low values 0.976 | S. cerevisiae deletion strains, locus YOL012C, strain htz1 1.23 | S. cerevisiae deletion strains, locus YOL147C, strain pex11, hits give low values 1.01 | S. cerevisiae deletion strains, locus YOR001W, strain rrp6, hits give low values 0.995 | S. cerevisiae deletion strains, locus YOR061W, strain CKA2, hits give low values 0.969 | S. cerevisiae deletion strains, locus YOR069W, strain VPS5, hits give low values 0.994 | S. cerevisiae deletion strains, locus YOR070C, strain gyp1, hits give low values 1.02 | S. cerevisiae deletion strains, locus YOR080W, strain dia2, hits give low values 0.998 | S. cerevisiae deletion strains, locus YOR083W, strain WHI5, hits give low values 1.05 | S. cerevisiae deletion strains, locus YOR106W, strain vam3, hits give low values 1.04 | S. cerevisiae deletion strains, locus YOR136W, strain idh2, hits give low values 0.991 | S. cerevisiae deletion strains, locus YOR144C, strain elg1, hits give low values 0.992 | S. cerevisiae deletion strains, locus YOR184W, strain ser1, hits give low values 0.99 | S. cerevisiae deletion strains, locus YOR231W, strain MKK1, hits give low values 1.07 | S. cerevisiae deletion strains, locus YOR265W, strain rbl2, hits give low values 1.01 | S. cerevisiae deletion strains, locus YOR270C, strain vph1, hits give low values 1.06 | S. cerevisiae deletion strains, locus YOR290C, strain snf2, hits give low values 0.986 | S. cerevisiae deletion strains, locus YOR316C, strain cot1, hits give low values 0.989 | S. cerevisiae deletion strains, locus YPL051W, strain arl3, hits give low values 1.01 | S. cerevisiae deletion strains, locus YPL055C, strain LGE1, hits give low values 0.994 | S. cerevisiae deletion strains, locus YPL078C, strain atp4, hits give low values 1.04 | S. cerevisiae deletion strains, locus YPL106C, strain sse1, hits give low values 1.05 | S. cerevisiae deletion strains, locus YPL240C, strain hsp82, hits give low values 0.996 | S. cerevisiae deletion strains, locus YPL241C, strain CIN2, hits give low values 0.979 | S. cerevisiae deletion strains, locus YPL256C, strain CLN2, hits give low values 1.03 | S. cerevisiae deletion strains, locus YPR119W, strain clb2, hits give low values 1 | S. cerevisiae deletion strains, locus YPR141C, strain kar3, hits give low values 0.996 | S. cerevisiae deletion strains, locus YPR163C, strain tif3, hits give low values 1 | S. cerevisiae deletion strains, locus YPR167C, strain met16, hits give low values 0.997 | S. cerevisiae deletion strains, strain wtn01, hits give low values 1.01 | S. cerevisiae strains, strain wild type, hits give low values 0.973
